This is an account of results in paper PMC7862700, “An all-to-all approach to the identification of sequence-specific readers for epigenetic DNA modifications on cytosine”.

What all share (assay): DAPPL (digital affinity profiling via proximity ligation, sequencing); 10 mM Tris-HCl pH 7.5, 50 mM NaCl, 1 mM DTT, 4% glycerol, room temperature, 30 min; GST-TFs on glutathione beads, 16-mer random dsDNA library, 0.1% formaldehyde crosslink after washing; high values mean tight binding
For test [1], the target named is T1, FEV (Homo sapiens, UniProt Q99581 1-238).
T1 sequence: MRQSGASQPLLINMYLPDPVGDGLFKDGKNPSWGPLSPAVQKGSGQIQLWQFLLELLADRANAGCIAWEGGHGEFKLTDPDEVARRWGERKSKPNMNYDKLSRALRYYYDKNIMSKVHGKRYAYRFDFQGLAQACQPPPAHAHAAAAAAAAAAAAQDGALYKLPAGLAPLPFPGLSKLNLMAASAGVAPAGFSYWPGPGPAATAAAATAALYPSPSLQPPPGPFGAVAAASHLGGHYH
Particulars: protein: recombinant; tags: N-terminal GST; dsDNA, one strand shown. Put shortly:
(§1)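 Binding signal is each hexamer's read frequency for a factor divided by its frequency in the tag-only sample. The factors were GST-fused human transcription factors from yeast, captured on glutathione beads, DNA-barcoded and pooled with that sample. Pools were incubated with 200 nmole of a random double-stranded 16-mer DNA library in Tris/NaCl/DTT/glycerol buffer at room temperature for 30 min, then washed, crosslinked with 0.1% formaldehyde, proximity-ligated with BsaI/T4 ligase (1 h, 37 °C), PCR-amplified and sequenced on an Illumina NextSeq500.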

For test [2], the target named is ETV5 (Homo sapiens, UniProt P41161 1-510). Particulars: protein: recombinant; tags: N-terminal GST; dsDNA, one strand shown. Put shortly: as §1
The target of test [3] is HSF1 (Homo sapiens, UniProt Q00613 1-529). Particulars: protein: recombinant; tags: N-terminal GST; chain copies: 3; dsDNA, one strand shown. Summed up: as §1
In test [4] the target is T2, SPIC (Homo sapiens, UniProt Q8N5J4 1-248).
T2 sequence: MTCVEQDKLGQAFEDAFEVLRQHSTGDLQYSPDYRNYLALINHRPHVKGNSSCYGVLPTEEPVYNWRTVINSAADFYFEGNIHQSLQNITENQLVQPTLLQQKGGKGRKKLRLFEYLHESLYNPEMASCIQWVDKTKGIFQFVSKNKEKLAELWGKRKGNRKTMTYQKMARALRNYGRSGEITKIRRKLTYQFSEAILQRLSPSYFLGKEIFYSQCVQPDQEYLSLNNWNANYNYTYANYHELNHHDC
Particulars: protein: recombinant; tags: N-terminal GST; dsDNA, one strand shown. Summed up: as §1

Test [5] deals with ELF4 (Homo sapiens, UniProt Q99607 1-663). Particulars: protein: recombinant; tags: N-terminal GST; dsDNA, one strand shown. Put shortly: as §1
Test [6] has as its target T3, ELK4 (Homo sapiens, UniProt P28324-2 1-405).
T3 sequence: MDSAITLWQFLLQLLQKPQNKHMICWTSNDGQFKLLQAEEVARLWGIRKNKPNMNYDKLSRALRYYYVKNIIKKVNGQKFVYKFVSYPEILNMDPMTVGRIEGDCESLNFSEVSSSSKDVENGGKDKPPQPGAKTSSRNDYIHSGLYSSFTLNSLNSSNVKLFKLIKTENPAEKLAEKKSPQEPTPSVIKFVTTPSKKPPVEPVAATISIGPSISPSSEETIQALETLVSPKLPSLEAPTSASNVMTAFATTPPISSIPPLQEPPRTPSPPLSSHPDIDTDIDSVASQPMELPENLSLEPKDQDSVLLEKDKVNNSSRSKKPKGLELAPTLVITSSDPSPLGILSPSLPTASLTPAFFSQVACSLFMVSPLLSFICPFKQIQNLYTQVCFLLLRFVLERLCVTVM
Particulars: protein: recombinant; tags: N-terminal GST; dsDNA, one strand shown. Put shortly: as §1

Test [7] concerns the target T4, ETV2 (Homo sapiens, UniProt O00321 1-342).
T4 sequence: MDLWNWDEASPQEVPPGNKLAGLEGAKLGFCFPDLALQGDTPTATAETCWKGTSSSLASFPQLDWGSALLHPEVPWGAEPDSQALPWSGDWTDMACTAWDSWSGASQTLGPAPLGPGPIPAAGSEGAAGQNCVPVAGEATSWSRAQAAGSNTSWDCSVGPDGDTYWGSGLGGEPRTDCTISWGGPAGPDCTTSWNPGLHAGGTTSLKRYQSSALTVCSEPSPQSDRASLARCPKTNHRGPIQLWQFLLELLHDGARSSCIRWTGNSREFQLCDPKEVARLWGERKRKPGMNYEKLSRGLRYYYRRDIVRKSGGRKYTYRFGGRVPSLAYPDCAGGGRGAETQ
Particulars: protein: recombinant; tags: N-terminal GST; dsDNA, one strand shown. Summed up:
as §1

Test [8] addresses T5, ELF3 (Homo sapiens, UniProt P78545 1-371).
T5 sequence: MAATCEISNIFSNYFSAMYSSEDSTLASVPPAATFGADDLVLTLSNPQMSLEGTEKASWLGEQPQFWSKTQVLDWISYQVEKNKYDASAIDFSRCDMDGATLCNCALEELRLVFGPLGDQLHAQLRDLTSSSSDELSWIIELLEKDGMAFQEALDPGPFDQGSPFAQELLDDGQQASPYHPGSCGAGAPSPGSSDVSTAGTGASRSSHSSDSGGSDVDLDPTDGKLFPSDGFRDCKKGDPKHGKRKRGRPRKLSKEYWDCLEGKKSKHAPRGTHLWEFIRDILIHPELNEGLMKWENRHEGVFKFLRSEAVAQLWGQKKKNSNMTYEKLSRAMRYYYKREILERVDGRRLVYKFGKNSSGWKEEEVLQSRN
Particulars: protein: recombinant; tags: N-terminal GST; dsDNA, one strand shown. Summed up:
as §1

The target in test [9] is CRX (Homo sapiens, UniProt O43186 1-299). Particulars: protein: recombinant; tags: N-terminal GST; dsDNA, one strand shown. Summed up: as §1
Test [10] has as its target ETV1 (Homo sapiens, UniProt P50549 1-477). Particulars: protein: recombinant; tags: N-terminal GST; dsDNA, one strand shown. Put shortly: as §1
For test [11], the target named is T6, ERF (Homo sapiens, UniProt P50548 1-548).
T6 sequence: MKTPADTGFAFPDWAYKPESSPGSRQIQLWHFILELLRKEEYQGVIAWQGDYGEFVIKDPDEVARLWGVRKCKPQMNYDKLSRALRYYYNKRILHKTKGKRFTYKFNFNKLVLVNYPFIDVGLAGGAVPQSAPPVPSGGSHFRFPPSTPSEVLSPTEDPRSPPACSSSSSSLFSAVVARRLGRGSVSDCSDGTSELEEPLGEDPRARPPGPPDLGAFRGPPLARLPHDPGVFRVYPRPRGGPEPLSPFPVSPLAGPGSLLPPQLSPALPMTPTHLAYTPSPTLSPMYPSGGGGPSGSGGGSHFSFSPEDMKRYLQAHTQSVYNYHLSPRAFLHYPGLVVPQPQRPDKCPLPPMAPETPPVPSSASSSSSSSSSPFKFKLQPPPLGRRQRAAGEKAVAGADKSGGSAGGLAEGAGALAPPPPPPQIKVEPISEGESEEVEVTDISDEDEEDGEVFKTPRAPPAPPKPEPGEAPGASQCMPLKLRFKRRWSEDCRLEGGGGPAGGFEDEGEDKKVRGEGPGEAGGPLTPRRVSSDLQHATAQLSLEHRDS
Particulars: protein: recombinant; tags: N-terminal GST; dsDNA, one strand shown. Put shortly:
as §1

For test [12], the target named is T7, ETV3L (Homo sapiens, UniProt Q6ZN32 1-361).
T7 sequence: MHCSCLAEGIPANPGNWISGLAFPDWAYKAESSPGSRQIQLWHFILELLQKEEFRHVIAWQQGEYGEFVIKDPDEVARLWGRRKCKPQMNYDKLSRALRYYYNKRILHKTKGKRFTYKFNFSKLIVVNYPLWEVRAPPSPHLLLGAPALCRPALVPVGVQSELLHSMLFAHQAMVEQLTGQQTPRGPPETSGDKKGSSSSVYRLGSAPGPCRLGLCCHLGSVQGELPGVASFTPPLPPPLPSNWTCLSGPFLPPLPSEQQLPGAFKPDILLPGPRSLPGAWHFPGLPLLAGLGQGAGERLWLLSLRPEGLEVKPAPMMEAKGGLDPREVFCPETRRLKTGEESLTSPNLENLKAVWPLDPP
Particulars: protein: recombinant; tags: N-terminal GST; dsDNA, one strand shown. Put shortly:
as §1

For test [13], the target named is T8, ETS2 (Homo sapiens, UniProt P15036 1-469).
T8 sequence: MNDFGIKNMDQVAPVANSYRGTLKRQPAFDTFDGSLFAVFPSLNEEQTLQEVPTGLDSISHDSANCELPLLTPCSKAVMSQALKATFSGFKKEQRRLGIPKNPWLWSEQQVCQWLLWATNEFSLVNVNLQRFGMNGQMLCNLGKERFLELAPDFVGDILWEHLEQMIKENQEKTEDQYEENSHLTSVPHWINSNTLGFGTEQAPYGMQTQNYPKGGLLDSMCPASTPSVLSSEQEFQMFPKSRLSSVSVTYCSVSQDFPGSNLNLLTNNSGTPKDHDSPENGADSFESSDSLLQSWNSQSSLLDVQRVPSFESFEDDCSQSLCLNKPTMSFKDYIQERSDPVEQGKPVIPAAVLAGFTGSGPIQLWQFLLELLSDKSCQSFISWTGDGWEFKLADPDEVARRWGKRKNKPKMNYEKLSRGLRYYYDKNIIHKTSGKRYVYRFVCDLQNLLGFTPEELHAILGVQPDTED
Particulars: protein: recombinant; tags: N-terminal GST; dsDNA, one strand shown. Put shortly:
as §1

The target of test [14] is T9, SPDEF (Homo sapiens, UniProt O95238 1-335).
T9 sequence: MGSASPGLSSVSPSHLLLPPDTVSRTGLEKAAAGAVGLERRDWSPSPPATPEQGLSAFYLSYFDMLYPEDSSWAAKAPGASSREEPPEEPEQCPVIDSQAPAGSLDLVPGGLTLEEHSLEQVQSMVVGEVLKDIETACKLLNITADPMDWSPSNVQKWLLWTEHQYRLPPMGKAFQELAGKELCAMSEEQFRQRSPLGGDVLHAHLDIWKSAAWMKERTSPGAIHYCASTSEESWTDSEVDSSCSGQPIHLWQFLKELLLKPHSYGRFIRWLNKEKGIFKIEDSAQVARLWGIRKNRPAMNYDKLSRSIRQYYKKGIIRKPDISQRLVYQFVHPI
Particulars: protein: recombinant; tags: N-terminal GST; dsDNA, one strand shown. Put shortly: as §1

Test [15] deals with T10, ETV7 (Homo sapiens, UniProt Q9Y603 1-341).
T10 sequence: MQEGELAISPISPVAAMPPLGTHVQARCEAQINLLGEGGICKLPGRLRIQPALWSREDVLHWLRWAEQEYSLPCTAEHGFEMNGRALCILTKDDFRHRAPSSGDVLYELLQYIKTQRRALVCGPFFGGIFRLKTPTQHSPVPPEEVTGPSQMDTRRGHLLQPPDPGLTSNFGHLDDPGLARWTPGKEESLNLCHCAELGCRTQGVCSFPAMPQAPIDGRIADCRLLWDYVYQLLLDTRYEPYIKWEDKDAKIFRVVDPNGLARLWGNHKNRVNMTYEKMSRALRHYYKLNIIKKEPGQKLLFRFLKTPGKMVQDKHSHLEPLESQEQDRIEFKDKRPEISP
Particulars: protein: recombinant; tags: N-terminal GST; dsDNA, one strand shown. Put shortly:
as §1

The target in test [16] is T11, ELF5 (Homo sapiens, UniProt Q9UKW6-2 1-255).
T11 sequence: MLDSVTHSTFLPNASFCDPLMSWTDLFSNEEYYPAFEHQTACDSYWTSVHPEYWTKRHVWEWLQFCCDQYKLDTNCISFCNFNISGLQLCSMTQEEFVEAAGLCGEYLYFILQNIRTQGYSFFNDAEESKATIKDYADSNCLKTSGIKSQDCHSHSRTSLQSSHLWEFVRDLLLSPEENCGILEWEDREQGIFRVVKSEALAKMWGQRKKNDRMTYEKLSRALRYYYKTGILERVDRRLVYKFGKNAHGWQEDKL
Particulars: protein: recombinant; tags: N-terminal GST; dsDNA, one strand shown. Put shortly: as §1

The target in test [17] is T12, ETV3 (Homo sapiens, UniProt P41162-2 1-143).
T12 sequence: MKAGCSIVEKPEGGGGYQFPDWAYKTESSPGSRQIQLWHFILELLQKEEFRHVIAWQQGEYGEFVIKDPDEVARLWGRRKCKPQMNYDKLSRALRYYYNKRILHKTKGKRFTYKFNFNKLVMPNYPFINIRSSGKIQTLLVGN
Particulars: protein: recombinant; tags: N-terminal GST; dsDNA, one strand shown. Summed up:
as §1

For test [18], the target named is ETV6 (Homo sapiens, UniProt P41212 1-452). Particulars: protein: recombinant; tags: N-terminal GST; dsDNA, one strand shown. Put shortly: as §1
Chain of ETV6 (P41212 whole entry): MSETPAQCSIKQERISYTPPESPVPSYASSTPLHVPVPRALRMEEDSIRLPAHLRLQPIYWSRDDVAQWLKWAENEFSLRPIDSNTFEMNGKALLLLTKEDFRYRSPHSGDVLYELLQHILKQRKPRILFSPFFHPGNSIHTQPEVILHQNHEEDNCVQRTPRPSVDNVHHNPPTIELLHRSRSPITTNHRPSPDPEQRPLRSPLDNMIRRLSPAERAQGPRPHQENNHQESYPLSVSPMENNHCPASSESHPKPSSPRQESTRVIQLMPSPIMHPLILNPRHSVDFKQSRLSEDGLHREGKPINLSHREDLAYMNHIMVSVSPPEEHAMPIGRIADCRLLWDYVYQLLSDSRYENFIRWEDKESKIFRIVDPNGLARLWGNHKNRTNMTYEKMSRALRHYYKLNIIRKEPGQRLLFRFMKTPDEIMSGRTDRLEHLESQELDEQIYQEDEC

Chain of ELF4 (Q99607 whole entry): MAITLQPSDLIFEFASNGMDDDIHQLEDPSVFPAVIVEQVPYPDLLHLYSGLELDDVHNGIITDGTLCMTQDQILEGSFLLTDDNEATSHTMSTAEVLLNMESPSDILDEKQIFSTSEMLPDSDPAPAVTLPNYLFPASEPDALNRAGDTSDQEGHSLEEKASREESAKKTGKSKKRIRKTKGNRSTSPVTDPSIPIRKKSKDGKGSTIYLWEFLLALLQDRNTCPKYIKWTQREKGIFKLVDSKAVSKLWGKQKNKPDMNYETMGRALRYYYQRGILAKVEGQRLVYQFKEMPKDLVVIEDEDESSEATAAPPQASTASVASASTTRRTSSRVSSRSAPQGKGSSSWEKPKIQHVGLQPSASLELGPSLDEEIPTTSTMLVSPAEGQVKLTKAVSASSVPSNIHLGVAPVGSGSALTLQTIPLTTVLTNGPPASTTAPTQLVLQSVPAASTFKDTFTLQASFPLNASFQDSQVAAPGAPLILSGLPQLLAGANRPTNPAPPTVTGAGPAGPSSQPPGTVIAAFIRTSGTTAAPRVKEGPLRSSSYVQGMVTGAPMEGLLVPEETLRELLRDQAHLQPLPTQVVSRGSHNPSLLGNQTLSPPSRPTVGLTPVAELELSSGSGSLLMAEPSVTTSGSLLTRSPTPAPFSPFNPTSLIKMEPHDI
Chain of HSF1 (Q00613 whole entry): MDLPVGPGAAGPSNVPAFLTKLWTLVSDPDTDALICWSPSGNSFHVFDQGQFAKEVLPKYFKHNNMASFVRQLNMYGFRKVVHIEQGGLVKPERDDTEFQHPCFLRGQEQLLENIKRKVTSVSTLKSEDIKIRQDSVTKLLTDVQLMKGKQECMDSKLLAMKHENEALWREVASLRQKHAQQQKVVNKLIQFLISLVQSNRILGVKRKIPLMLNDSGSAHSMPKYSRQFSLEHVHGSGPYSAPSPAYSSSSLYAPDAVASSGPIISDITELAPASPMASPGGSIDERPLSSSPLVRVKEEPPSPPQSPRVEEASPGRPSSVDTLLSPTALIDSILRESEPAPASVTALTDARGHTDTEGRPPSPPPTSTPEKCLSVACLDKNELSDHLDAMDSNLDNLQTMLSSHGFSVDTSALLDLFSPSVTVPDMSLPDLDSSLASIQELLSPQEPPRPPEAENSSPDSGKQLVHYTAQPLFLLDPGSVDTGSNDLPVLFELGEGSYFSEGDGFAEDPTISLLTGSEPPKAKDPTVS
Chain of CRX (O43186 whole entry): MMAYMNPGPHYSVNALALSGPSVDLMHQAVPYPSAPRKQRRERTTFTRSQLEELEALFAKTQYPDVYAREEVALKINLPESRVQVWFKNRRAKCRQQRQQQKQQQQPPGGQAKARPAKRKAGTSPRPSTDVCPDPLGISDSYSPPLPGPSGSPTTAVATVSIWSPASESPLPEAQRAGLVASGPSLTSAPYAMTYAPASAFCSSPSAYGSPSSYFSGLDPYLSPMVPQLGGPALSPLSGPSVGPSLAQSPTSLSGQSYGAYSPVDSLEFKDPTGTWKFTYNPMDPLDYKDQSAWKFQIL
Chain of ETV5 (P41161 whole entry): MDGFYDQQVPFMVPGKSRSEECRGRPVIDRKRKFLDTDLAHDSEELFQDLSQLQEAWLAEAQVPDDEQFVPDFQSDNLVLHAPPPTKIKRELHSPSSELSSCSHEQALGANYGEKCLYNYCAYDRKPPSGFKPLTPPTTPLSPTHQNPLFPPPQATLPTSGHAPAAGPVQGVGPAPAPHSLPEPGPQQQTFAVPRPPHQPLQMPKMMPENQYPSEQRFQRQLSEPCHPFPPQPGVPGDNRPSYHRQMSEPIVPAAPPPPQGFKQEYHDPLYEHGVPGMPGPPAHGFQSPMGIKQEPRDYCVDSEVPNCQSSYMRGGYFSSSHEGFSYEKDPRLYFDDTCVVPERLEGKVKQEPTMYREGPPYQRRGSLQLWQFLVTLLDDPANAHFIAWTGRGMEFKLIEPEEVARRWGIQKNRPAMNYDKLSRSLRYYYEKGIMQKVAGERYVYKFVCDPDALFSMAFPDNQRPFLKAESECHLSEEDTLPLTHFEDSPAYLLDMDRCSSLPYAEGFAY
Chain of ETV1 (P50549 whole entry): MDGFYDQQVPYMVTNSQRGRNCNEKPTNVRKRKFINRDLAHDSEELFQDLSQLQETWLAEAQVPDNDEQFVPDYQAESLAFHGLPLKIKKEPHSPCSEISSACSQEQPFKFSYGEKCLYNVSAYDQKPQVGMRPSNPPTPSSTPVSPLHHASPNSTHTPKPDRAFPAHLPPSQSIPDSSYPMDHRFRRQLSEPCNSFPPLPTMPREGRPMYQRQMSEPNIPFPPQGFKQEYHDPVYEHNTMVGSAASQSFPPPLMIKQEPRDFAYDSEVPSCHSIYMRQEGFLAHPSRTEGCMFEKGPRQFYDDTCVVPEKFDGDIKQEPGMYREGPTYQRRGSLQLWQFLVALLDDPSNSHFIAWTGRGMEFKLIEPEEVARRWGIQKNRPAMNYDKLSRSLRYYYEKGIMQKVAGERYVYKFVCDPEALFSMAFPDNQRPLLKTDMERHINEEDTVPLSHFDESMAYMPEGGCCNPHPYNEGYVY

For TCGACC, the binding signal was 1.32 fold enrichment (6-mer frequency, TF over GST control) in test [1]; 1.27 fold enrichment (6-mer frequency, TF over GST control) in test [2]; 1.23 fold enrichment (6-mer frequency, TF over GST control) in [3]; 1.17 fold enrichment (6-mer frequency, TF over GST control) in test [4]; 1.39 fold enrichment (6-mer frequency, TF over GST control) in test [5]; 1.11 fold enrichment (6-mer frequency, TF over GST control) in [6]. In addition, the binding signal in test [7] was 1.35 fold enrichment (6-mer frequency, TF over GST control); in [8], 1.23 fold enrichment (6-mer frequency, TF over GST control); in [9], 1.11 fold enrichment (6-mer frequency, TF over GST control); in test [10] it was 1.25 fold enrichment (6-mer frequency, TF over GST control); in test [11], 1.31 fold enrichment (6-mer frequency, TF over GST control); in test [12], 1.33 fold enrichment (6-mer frequency, TF over GST control). The binding signal is 1.24 fold enrichment (6-mer frequency, TF over GST control) in test [13]; 1.37 fold enrichment (6-mer frequency, TF over GST control) in [14]; 1.21 fold enrichment (6-mer frequency, TF over GST control) in test [15]; 1.28 fold enrichment (6-mer frequency, TF over GST control) in test [16]; 1.27 fold enrichment (6-mer frequency, TF over GST control) in test [17]; 1.3 fold enrichment (6-mer frequency, TF over GST control) in test [18].
